From PubChem BioAssay
Hits are enriched below; roughly 2.9% of the tested compounds scored in any of these assays.
D3 ag: qHTS of D3 Dopamine Receptor Agonist: qHTS; D(3) dopamine receptor (Homo sapiens), P35462; D3R DiscoveRx beta-arrestin cells, luminescence, 90 min; max activation, %; 0.58% of 410,000 active; AID 652048, 2013; in the data active = max activation above about 30%; note: 0% is about no effect
Target sequence (P35462 whole entry, looked up): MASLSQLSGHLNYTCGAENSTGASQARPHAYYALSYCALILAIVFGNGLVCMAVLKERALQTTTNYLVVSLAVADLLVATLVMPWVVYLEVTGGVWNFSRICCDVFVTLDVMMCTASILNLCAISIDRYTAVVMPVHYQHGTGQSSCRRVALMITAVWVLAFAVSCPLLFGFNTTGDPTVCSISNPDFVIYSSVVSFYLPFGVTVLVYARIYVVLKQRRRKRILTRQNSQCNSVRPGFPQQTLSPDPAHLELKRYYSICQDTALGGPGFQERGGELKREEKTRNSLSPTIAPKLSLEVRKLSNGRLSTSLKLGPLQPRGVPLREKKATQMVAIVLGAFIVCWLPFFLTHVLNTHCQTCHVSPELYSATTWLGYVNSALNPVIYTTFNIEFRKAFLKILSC
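Agonist mode: compounds and dopamine controls were applied to plated cells for 90 min at 37 degrees C after an overnight attachment at 1500 cells/well. Luminescent read-out followed 30 - 60 minutes at room temperature with DiscoveRx detection reagent.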
TSHR antag: Antagonists of the Thyroid Stimulating Hormone Receptor: HTS campaign; AID 504810, 2011; TSHR-expressing cells, TSH-stimulated cAMP HTRF, 2 h; active compounds read low; 0.2% of 330,000 active; Thyrotropin receptor (Homo sapiens), P16473; activity change, negative = inhibition, % at 11.5 µM;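 active = activity change below a set negative limit, meaning inhibition stronger than a set level, cut at about -70% in these data; inconclusive = activity change between two set negative limits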; note: % is set by controls: 0 for no effect and ±100 for the full control effect
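TSHR-expressing cells were treated with compounds, then stimulated with TSH at EC80 (4nM final) for 2 hours at 37 deg C. Cellular cAMP was measured by HTRF competition between lysate cAMP and cAMP-d2 for a cryptate-labelled anti-cAMP antibody.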
B2AR arrestin: qHTS assay of beta-arrestin-biased ligands of beta2-adrenergic receptor; beta-arrestin recruitment to beta2AR, cell-based reporter; Potency, µM (top dose mostly 46.1 µM), inactives show at the highest dose activation, usual class: activators; 0.02% of 330,000 active; AID 492947, 2010; active = well fitted activation curve with a large enough effect; inconclusive = small, poorly fitted or top-dose-only effect;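 note: potency is the fitted concentration of half-maximal effect; 0% = DMSO controls and full agonism = EC100 isoproterenol or metaproterenol; nearly all actives have a fitted effect of over 65% in size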
DRD3 antagonist: qHTS of D3 Dopamine Receptor Antagonist: qHTS; D(3) dopamine receptor (Homo sapiens), P35462; D3R cells, DiscoveRx beta-arrestin luminescence, antagonist mode; active compounds read low; AID 652054, 2013; 2.5% of 360,000 active; max response, negative = inhibition, %; in the data active = max response below about -50%; inconclusive = no clear call, values can overlap the other calls; note: % is set by controls: 0 for no effect and ±100 for the full control effect
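Cells expressing the human receptor were seeded at 1500 cells/well, incubated overnight at 37 degrees C in 5% CO2, then exposed to library compounds with dopamine controls for 90 minutes at 37 degrees C before luminescent detection.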
Starred values were filed as active, the others as inactive.

Results for CC1=C(/C=C/c2ccccc2)CCN(C)C1 ?
D3 ag: -22; TSHR antag: -6; B2AR arrestin: 0%; DRD3 antagonist: -63*

Results for CC12CCCCC1=[N+]([O-])CN2O (stereo unspecified) ?
D3 ag: 1; TSHR antag: 0; B2AR arrestin: 0%; DRD3 antagonist: -62*

How did CC(=O)[C@H]1CC[C@H]2[C@@H]3CC[C@@H]4C[C@H](O)CC[C@]4(C)[C@H]3CC[C@]12C do in these assays?
D3 ag: -7

How did O=S1(=O)N(Cc2ccccc2Cl)CCCN1Cc1ccccc1Cl do in these assays?
D3 ag: -5

How did Cc1ccc2c(c1)C1CN(C)CCC1N2 (stereo unspecified) do in these assays?
D3 ag: -21

Results for CCN(CC)C(=O)[C@@H]1C=C2c3cccc4[nH]cc(c34)C[C@H]2N(C)C1 ?
D3 ag: 51*

Results for COc1ccc(CC(=O)N(C)C2CCCN(Cc3ccccc3F)C2)cc1OC (stereo unspecified) ?
D3 ag: -3; TSHR antag: 13; B2AR arrestin: -1%; DRD3 antagonist: -17

Results for CN1C[C@H](CO)C=C2c3cccc4[nH]cc(c34)C[C@H]21 ?
D3 ag: -14; TSHR antag: -34; B2AR arrestin: -1%; DRD3 antagonist: -78*

What do the screens show for `CC(N)Cc1c[nH]c2ccc(Cl)cc12` (stereo unspecified)?
D3 ag: 5; DRD3 antagonist: 21

Results for COc1ccccc1OCC(=O)N1CCN(Cc2ccc3c(c2)OCO3)CC1 ?
D3 ag: -2; TSHR antag: 10; B2AR arrestin: 0%; DRD3 antagonist: -2

What do the screens show for `COC(=O)C1=C(c2ccc(OC)c(OC)c2)C[C@@H]2CC[C@H]1N2C(=O)N1CCC(C)CC1`?
D3 ag: -14; TSHR antag: 4; B2AR arrestin: 0%; DRD3 antagonist: inconclusive

Results for O=C(c1cc(F)ccc1F)C1CCCN(Cc2cccc(Cl)c2)C1 (stereo unspecified) ?
D3 ag: -7; TSHR antag: 16; B2AR arrestin: -1%; DRD3 antagonist: -79*

Results for CCCCCCN1CCN(c2ccccc2Cl)CC1 ?
D3 ag: 2; TSHR antag: 6; B2AR arrestin: 0%; DRD3 antagonist: -115*

What do the screens show for `CN(C)C1(CNC(=O)Nc2ccc(Cl)c(Cl)c2)CCCCC1`?
D3 ag: -27; TSHR antag: 0; B2AR arrestin: 0%; DRD3 antagonist: -55*

What do the screens show for `Nc1nc(N)nc(NC2CC2)n1`?
D3 ag: -2

How did C[C@@H](N)[C@@H](O)c1ccccc1 do in these assays?
D3 ag: 7

Results for COc1cc(CN2CCCC(C(=O)c3sccc3C)C2)cc(Cl)c1O (stereo unspecified) ?
D3 ag: -19; TSHR antag: 18; B2AR arrestin: 0%; DRD3 antagonist: -51*

How did Fc1ccc(CCNCc2ccc(Br)cc2)cc1 do in these assays?
D3 ag: -17; TSHR antag: 0; B2AR arrestin: 0%; DRD3 antagonist: -56*

What do the screens show for `O=C(O)c1cc[c]([Hg][Cl])cc1`?
D3 ag: -59; TSHR antag: -29; B2AR arrestin: 0%; DRD3 antagonist: -65*

What do the screens show for `COc1ccccc1C1CC2CCC(C1OC(C)=O)N2Cc1ccccc1` (stereo unspecified)?
D3 ag: -19; TSHR antag: 7; B2AR arrestin: -3%; DRD3 antagonist: -87*

How did C/C1=C\[C@@H](C)C/C=C/[C@H]2[C@@H]3O[C@]3(C)[C@@H](C)[C@H]3[C@H](Cc4c[nH]c5ccccc45)NC(=O)[C@]32C(=O)/C=C/C(=O)[C@@H]1O do in these assays?
D3 ag: -46; TSHR antag: -24; B2AR arrestin: 0%; DRD3 antagonist: -51*

How did CCOc1ccc2nc(NC(=O)c3cccn(Cc4ccccc4Cl)c3=O)sc2c1 do in these assays?
D3 ag: 3

Results for CNC1(c2ccccc2Cl)CCCCC1=O (stereo unspecified) ?
D3 ag: 8; DRD3 antagonist: 4

What do the screens show for `COC(=O)C1=C(c2ccc(OCc3ccccc3)cc2)C[C@@H]2CC[C@H]1N2C(=O)NCCN1CCOCC1`?
D3 ag: -5; TSHR antag: 7; B2AR arrestin: 2%; DRD3 antagonist: -10
